Measured values taken from the supplement of paper PMC11732987, “Enantioselective OTUD7B fragment discovery through chemoproteomics screening and high-throughput optimisation” (Communications Chemistry, 2025).

Legend:
Assay in all cases: log2 ratio of Biotin-Ahx-Ub-VS probe labelling (fragment/DMSO); higher = less target engagement (more negative = stronger competition), active = hit call of the paper (q ≤ 0.05, log2 ratio ≤ -1)
Conditions in all cases: compound concentration: 200 uM; treatment time: 3 h
OTUD6B = target: T1, OTUD6B (UniProt Q8N6M0)
T1 sequence (whole entry): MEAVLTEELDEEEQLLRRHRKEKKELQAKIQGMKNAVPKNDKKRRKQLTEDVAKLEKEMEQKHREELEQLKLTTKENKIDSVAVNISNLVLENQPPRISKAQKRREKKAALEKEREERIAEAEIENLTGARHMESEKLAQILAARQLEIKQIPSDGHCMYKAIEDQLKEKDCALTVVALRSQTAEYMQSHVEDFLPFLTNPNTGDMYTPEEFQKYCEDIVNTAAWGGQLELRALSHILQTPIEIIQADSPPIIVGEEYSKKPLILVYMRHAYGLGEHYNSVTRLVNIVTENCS
In short: (§1)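 HEK293T lysate (495 µg per sample, in Tris/CHAPS/IGEPAL buffer with protease inhibitors) was exposed in triplicate for 3 h to fragment at 200 µM or to vehicle, then to Biotin-Ahx-Ub-VS at 0.5 µM final for 1 h. Labelled DUBs were enriched on NeutrAvidin, digested with LysC and trypsin, and analysed by diaPASEF LC-MS/MS. Spectronaut label-free quantities were normalised to the global median, and values are average log2 ratios of fragment over vehicle from an unpaired t-test. Only proteins with ≥2 unique peptides were used.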

OTUD7B = target: T2, OTUD7B (UniProt Q6GQQ9)
T2 sequence (whole entry): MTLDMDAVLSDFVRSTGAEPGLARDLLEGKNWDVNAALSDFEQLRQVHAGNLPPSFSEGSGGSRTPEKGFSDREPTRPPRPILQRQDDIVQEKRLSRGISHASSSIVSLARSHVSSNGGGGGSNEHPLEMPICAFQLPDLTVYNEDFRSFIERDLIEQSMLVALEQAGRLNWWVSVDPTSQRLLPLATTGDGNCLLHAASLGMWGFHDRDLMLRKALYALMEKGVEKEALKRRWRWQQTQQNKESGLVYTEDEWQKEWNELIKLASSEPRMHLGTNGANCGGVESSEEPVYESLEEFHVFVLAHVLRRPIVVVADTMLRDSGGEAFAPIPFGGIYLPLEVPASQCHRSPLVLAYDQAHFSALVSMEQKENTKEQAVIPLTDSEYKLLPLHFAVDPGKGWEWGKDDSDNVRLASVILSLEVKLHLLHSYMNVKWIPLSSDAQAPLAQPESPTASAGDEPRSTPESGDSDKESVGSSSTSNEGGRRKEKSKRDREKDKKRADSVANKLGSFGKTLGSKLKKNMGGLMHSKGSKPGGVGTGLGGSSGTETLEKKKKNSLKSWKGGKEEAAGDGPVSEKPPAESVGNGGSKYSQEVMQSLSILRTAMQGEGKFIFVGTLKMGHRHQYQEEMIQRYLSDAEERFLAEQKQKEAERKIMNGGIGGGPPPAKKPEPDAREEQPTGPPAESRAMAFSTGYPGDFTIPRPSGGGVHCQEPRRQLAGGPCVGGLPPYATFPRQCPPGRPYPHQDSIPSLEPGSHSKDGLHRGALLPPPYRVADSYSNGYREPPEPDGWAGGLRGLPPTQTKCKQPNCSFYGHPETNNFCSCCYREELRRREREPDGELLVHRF
In short: as §1

PRPF8 = PRPF8 (UniProt Q6P2Q9)
In short: as §1

PSMD7 = target: T3, PSMD7 (UniProt P51665)
T3 sequence (whole entry): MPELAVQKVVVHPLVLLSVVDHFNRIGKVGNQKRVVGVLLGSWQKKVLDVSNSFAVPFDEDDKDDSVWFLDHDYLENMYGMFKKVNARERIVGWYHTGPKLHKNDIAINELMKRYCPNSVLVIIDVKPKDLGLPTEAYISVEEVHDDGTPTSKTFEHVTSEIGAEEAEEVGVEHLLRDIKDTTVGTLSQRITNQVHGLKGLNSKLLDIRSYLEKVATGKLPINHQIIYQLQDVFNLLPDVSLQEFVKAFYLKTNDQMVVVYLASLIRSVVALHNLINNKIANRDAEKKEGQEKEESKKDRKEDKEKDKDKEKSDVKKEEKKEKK
In short: as §1

UCHL1 = UCHL1 (UniProt P09936)
In short: as §1

UCHL3 = target: T4, UCHL3 (UniProt P15374)
T4 sequence (whole entry): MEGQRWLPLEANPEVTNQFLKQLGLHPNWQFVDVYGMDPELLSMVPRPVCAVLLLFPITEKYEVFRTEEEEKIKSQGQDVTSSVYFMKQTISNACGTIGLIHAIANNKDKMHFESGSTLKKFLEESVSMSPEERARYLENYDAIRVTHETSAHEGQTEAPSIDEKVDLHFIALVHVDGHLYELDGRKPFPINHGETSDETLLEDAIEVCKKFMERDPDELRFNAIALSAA
In short: as §1

UCHL5 = target: T5, UCHL5 (UniProt Q9Y5K5)
T5 sequence (whole entry): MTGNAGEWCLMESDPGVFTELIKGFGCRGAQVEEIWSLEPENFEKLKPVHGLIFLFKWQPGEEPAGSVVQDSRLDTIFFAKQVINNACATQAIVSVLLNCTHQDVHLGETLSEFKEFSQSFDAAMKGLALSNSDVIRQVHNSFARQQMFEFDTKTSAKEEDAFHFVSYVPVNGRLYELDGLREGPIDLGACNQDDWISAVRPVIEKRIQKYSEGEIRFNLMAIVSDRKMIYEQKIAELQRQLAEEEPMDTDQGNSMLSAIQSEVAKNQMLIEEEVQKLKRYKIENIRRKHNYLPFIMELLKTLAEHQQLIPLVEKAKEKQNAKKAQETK
In short: as §1

USP10 = USP10 (UniProt Q14694)
In short: as §1

USP15 = target: T6, USP15 (UniProt Q9Y4E8)
T6 sequence (whole entry): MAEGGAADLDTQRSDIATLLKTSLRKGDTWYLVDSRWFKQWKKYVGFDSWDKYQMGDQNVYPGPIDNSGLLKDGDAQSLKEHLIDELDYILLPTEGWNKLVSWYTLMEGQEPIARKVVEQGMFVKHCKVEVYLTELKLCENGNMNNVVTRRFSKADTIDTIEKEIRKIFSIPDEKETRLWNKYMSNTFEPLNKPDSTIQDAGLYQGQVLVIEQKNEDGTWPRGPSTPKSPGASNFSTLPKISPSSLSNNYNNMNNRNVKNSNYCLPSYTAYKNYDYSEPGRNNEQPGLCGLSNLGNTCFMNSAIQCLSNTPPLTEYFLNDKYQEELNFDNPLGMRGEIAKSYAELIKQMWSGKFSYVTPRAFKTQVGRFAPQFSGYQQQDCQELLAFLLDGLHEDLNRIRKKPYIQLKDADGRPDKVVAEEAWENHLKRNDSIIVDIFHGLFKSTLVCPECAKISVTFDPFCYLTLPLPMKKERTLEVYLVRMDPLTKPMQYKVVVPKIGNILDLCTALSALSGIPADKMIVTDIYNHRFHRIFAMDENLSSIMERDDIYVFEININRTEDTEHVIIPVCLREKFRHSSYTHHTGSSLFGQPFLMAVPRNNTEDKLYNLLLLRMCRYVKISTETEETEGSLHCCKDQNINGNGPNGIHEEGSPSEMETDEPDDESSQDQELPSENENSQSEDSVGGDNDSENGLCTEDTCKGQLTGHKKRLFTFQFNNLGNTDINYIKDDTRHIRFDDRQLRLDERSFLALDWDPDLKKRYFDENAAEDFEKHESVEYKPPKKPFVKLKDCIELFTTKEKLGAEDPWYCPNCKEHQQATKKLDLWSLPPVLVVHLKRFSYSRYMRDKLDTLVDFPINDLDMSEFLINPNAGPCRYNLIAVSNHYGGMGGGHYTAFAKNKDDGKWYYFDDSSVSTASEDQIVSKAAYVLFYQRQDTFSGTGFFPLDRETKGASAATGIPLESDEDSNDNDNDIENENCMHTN
In short: as §1

USP16 = USP16 (UniProt Q9Y5T5)
In short: as §1

Measured: log2 ratio of Biotin-Ahx-Ub-VS probe labelling

USP16, sequence (Q9Y5T5 whole entry, looked up): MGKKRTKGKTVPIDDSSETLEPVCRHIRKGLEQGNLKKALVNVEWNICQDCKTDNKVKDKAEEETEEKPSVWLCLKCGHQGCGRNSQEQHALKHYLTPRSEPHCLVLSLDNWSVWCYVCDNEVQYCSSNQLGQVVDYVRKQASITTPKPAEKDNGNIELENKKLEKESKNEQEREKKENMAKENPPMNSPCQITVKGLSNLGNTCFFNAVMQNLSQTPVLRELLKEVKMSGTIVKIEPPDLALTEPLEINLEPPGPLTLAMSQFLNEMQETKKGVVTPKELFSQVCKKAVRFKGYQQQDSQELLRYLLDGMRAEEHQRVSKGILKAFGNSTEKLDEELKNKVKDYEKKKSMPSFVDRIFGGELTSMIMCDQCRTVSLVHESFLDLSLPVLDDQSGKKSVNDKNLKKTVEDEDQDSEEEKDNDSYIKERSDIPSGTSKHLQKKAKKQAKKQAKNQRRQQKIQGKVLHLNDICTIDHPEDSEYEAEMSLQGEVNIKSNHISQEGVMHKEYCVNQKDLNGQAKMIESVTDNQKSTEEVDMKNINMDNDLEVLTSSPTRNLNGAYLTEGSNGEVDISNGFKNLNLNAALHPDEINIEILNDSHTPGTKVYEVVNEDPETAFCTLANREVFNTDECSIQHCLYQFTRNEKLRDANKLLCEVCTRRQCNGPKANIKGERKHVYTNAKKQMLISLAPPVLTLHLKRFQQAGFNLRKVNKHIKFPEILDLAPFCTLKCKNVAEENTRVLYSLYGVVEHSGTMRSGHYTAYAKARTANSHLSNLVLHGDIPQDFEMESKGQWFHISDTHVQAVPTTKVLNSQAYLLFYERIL
UCHL1, sequence (P09936 whole entry, looked up): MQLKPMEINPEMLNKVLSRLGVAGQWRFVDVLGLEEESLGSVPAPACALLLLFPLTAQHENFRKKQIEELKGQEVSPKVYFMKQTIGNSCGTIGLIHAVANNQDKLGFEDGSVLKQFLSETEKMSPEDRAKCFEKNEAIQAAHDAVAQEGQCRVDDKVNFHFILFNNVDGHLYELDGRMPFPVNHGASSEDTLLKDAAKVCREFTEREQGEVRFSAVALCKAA
USP10, sequence (Q14694 whole entry): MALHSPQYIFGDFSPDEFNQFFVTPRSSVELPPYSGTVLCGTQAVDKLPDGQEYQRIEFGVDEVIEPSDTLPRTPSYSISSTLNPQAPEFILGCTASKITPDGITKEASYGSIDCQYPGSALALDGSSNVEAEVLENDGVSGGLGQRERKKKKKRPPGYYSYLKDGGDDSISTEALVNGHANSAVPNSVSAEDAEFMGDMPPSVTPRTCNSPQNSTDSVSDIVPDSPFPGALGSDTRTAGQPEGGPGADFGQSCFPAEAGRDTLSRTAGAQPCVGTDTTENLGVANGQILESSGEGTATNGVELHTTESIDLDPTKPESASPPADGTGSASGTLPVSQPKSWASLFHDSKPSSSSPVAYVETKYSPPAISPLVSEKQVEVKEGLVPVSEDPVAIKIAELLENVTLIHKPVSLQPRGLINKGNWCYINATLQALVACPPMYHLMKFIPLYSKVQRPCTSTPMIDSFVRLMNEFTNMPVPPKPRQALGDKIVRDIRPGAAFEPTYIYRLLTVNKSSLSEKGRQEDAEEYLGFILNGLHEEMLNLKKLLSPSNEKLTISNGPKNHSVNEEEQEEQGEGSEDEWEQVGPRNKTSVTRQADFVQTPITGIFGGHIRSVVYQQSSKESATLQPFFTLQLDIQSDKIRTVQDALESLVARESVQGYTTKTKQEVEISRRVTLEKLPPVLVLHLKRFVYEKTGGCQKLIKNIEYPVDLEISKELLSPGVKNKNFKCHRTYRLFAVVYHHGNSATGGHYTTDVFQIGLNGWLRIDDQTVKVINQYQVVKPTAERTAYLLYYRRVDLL

O=C(O)C1Cc2ccccc2CN1C(=O)CCl (stereo not given)
active: UCHL1 -1.8
inactive: OTUD6B -0.439 | OTUD7B -0.732 | PRPF8 -0.175 | PSMD7 -0.239 | UCHL3 -0.19 | UCHL5 -0.324 | USP10 -0.112 | USP15 -0.35 | USP16 0.23
